PubChem BioAssay (Tox21)
Results filed as inconclusive are left out. Activity calls are given as the source filed them. Calls come from the whole dose curve; as a rule, active = well fitted curve in the direction sought with a large enough effect in the repeat runs; inconclusive = weak or mixed curves; inactive = no such curve, though single readings can be large; an effect the other way counts as inactive or inconclusive.

Legend:
[1] = qHTS RealTime-Glo MT Cell Viability Assay in HEK293 cells - 40 hour (AID 1224874); details: RealTime-Glo luminescence; max response: hits give low values; note: nearly all actives have a fitted effect of over 50% in size; note: potency is the fitted concentration of half-maximal effect
Summary of the method: (§1)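 Measured as luminescence from the same continuously cultured HEK293 wells at successive time points (0, 8, 16, 24, 32, 40 h) after compound addition. Reagent present from seeding; dosing at 5 h; incubation 37 C.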

[2] = A CellTox Green Cytotoxicity Assay to monitor cytotoxicity in HEK293 cells - 24 hour (AID 1224875); note: nearly all actives have a fitted effect of over 45% in size; note: potency is the fitted concentration of half-maximal effect
Summary of the method: (§2)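 Homogeneous no-lysis format: HEK293 cell suspension mixed with CellTox Green reagent, seeded, incubated 5 h at 37 C/5% CO2, then dosed by pintool with compound in DMSO.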

[3] = qHTS RealTime-Glo MT Cell Viability Assay in HepG2 cells - 32 hour (AID 1224877); note: nearly all actives have a fitted effect of over 55% in size; note: potency is the fitted concentration of half-maximal effect
Summary of the method: (§3)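 Luminescence read-out: viable HepG2 cells reduce a prosubstrate to a NanoLuc substrate, giving a signal proportional to live cell number. Reads taken at 0, 8, 16, 24, 32 and 40 h of compound exposure at 37 C.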

[4] = A CellTox Green Cytotoxicity Assay to monitor cytotoxicity in HepG2 cells - 24 hour (AID 1224878); note: nearly all actives have a fitted effect of over 45% in size; note: potency is the fitted concentration of half-maximal effect
Summary of the method: (§4)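 Fluorescent DNA-binding dye, 600 HepG2 cells/well, 5 h preincubation then compound in DMSO; same plates read at 0–40 h, 37 C.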

[5] = A CellTox Green Cytotoxicity Assay to monitor cytotoxicity in HepG2 cells - 40 hour (AID 1224879); note: nearly all actives have a fitted effect of over 40% in size; note: potency is the fitted concentration of half-maximal effect
Summary of the method: as §4

[6] = qHTS RealTime-Glo MT Cell Viability Assay in HEK293 cells - 0 hour (AID 1224880); note: top concentration of the series differs between compounds; nearly all actives have a fitted effect of over 45% in size
Summary of the method: as §1

[7] = A CellTox Green Cytotoxicity Assay to monitor cytotoxicity in HEK293 cells - 32 hour (AID 1224881); note: nearly all actives have a fitted effect of over 40% in size; note: potency is the fitted concentration of half-maximal effect
Summary of the method: as §2

[8] = A CellTox Green Cytotoxicity Assay to monitor cytotoxicity in HepG2 cells - 0 hour (AID 1224882); note: nearly all actives have a fitted effect of over 35% in size
Summary of the method: as §4

[9] = A CellTox Green Cytotoxicity Assay to monitor cytotoxicity in HepG2 cells - 32 hour (AID 1224883); note: nearly all actives have a fitted effect of over 50% in size; note: potency is the fitted concentration of half-maximal effect
Summary of the method: as §4

[10] = A CellTox Green Cytotoxicity Assay to monitor cytotoxicity in HEK293 cells - 8 hour (AID 1224884); note: nearly all actives have a fitted effect of over 35% in size; note: potency is the fitted concentration of half-maximal effect
Summary of the method: as §2

[11] = qHTS RealTime-Glo MT Cell Viability Assay in HepG2 cells - 16 hour (AID 1224885); note: nearly all actives have a fitted effect of over 50% in size; note: potency is the fitted concentration of half-maximal effect
Summary of the method: as §3

[12] = qHTS RealTime-Glo MT Cell Viability Assay in HEK293 cells - 24 hour (AID 1224886); note: nearly all actives have a fitted effect of over 50% in size; note: potency is the fitted concentration of half-maximal effect
Summary of the method: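 Nonlytic real-time viability readout: viable cells convert prosubstrate to NanoLuc substrate, giving luminescence proportional to live cell number. HEK293, 600 cells/well, compound added after 5 h, continuous culture at 37 C.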

[13] = A CellTox Green Cytotoxicity Assay to monitor cytotoxicity in HEK293 cells - 16 hour (AID 1224888); note: nearly all actives have a fitted effect of over 35% in size; note: potency is the fitted concentration of half-maximal effect
Summary of the method: as §2

[14] = qHTS RealTime-Glo MT Cell Viability Assay in HepG2 cells - 0 hour (AID 1224889); note: nearly all actives have a fitted effect of over 50% in size
Summary of the method: as §3

[15] = qHTS assay to identify small molecule antagonists of the estrogen receptor alpha (ER-alpha) signaling pathway using the BG1 cell line in the presence of 0.1 nM 17-beta-estradiol - cell viability counter screen (AID 1259241); note: nearly all actives have a fitted effect of over 40% in size; note: potency is the fitted concentration of half-maximal effect
Summary of the method: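 Following 5 days in phenol red-free medium with charcoal-stripped serum, VM7Luc4E2 cells received test compounds alongside 0.1 nM 17beta-estradiol (final) at 37C for 22 hr. Live cells were then quantified via protease-substrate fluorescence.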

[16] = qHTS assay to identify small molecule antagonists of the androgen receptor (AR) signaling pathway using the MDA cell line in the presence of 0.5 nM R1881 - cell viability counter screen (AID 1259242); note: nearly all actives have a fitted effect of over 45% in size; note: potency is the fitted concentration of half-maximal effect
Summary of the method: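 Human breast carcinoma MDA-kb2 cells, cultured without CO2, receive compounds alongside 0.5 nM (final) R1881 agonist. After 16 hr at 37C, viability is taken as live-cell protease signal.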

[17] = qHTS RealTime-Glo MT Cell Viability Assay in HEK293 cells - 8 hour (AID 1224887); note: nearly all actives have a fitted effect of over 50% in size; note: potency is the fitted concentration of half-maximal effect
Summary of the method: as §1

[18] = A CellTox Green Cytotoxicity Assay to monitor cytotoxicity in HepG2 cells - 8 hour (AID 1224890); note: nearly all actives have a fitted effect of over 45% in size
Summary of the method: as §4

[19] = molecular target: Androgen receptor (Homo sapiens) (UniProt P10275); experiment: qHTS assay to identify small molecule antagonists of the androgen receptor (AR) signaling pathway using the MDA cell line in the presence of 0.5 nM R1881 (AID 1259243); note: nearly all actives have a fitted effect of over 50% in size; note: potency is the fitted concentration of half-maximal effect
Sequence of Androgen receptor (Homo sapiens) (P10275 whole entry, looked up): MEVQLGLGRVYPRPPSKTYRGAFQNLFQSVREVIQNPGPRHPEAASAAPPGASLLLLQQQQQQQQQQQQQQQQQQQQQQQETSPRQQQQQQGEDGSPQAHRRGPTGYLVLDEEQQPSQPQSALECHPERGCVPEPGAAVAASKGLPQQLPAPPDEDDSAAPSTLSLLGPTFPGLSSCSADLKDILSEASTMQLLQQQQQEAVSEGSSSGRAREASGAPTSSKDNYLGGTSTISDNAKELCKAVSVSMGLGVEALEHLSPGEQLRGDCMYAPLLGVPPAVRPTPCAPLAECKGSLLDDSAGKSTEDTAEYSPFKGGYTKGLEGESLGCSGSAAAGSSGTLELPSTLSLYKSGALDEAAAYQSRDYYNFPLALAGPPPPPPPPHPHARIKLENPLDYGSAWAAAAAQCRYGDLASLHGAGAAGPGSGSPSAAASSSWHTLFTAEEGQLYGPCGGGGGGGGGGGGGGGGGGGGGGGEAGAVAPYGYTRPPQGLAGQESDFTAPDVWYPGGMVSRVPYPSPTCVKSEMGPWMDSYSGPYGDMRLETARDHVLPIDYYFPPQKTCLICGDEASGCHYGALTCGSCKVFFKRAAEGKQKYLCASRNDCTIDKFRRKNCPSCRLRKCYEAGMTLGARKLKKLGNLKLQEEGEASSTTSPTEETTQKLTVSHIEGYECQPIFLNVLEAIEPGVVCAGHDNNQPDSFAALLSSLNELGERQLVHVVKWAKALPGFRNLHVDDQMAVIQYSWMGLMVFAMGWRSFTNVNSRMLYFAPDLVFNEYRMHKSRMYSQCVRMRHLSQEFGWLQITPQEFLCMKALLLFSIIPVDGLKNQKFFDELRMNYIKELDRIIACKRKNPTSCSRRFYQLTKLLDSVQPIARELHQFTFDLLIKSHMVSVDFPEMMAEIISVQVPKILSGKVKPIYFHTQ
Summary of the method: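 Cells: MDA-kb2 (MMTV-luc). Stimulus: 0.5 nM R1881. Time: 16 hr, 37C, no CO2. Detection: ONE-Glo luminescence after 30 min at RT.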

[20] = A CellTox Green Cytotoxicity Assay to monitor cytotoxicity in HepG2 cells - 16 hour (AID 1224876); note: nearly all actives have a fitted effect of over 45% in size; note: potency is the fitted concentration of half-maximal effect
Summary of the method: as §4
% is set by controls: 0 for no effect and ±100 for the full control effect.

c1ccc(-c2ccc(C(c3ccccc3)n3ccnc3)cc2)cc1 (stereo not given)
active: Potency [1] 26.8 µM | Potency [12] 30.1 µM
inactive: Potency [2] | Potency [3] | Potency [4] | Potency [5] | Potency [6] | Potency [7] | Potency [8] | Potency [9] | Potency [10] | Potency [11] | Potency [13] | Potency [14] | Potency [15] | Potency [16]

CCCCCCCCOC(=O)c1cc(O)c(O)c(O)c1
inactive: Potency [6] | Potency [8] | Potency [10] | Potency [14]
active: Potency [1] 11 µM | Potency [3] 19.5 µM | Potency [4] 43.6 µM | Potency [5] 24.5 µM | Potency [9] 43.6 µM | Potency [11] 19.5 µM | Potency [12] 11 µM | Potency [17] 5.49 µM

COc1cc([C@@H]2c3cc4c(cc3[C@@H](O[C@@H]3O[C@@H]5CO[C@@H](C)O[C@H]5[C@H](O)[C@H]3O)[C@H]3COC(=O)[C@H]23)OCO4)cc(OC)c1O
active: Potency [1] 0.684 µM | Potency [4] 48.4 µM | Potency [5] 48.4 µM | Potency [12] 1.08 µM
inactive: Potency [2] | Potency [6] | Potency [7] | Potency [8] | Potency [10] | Potency [11] | Potency [17] | Potency [13] | Potency [14] | Potency [18] | Potency [15] | Potency [16]

Cc1c[nH]c(=O)[nH]c1=O
inactive: max response [1] 10.6% | Potency [2] | Potency [3] | Potency [6] | Potency [7] | Potency [8] | Potency [10] | Potency [11] | Potency [12] | Potency [17] | Potency [13] | Potency [14] | Potency [15] | Potency [16] | Potency [19]

CC1=C(/C=C/C(C)=C/C=C/C(C)=C\C(=O)O)C(C)(C)CCC1
inactive: Potency [3] | Potency [6] | Potency [8] | Potency [10] | Potency [11] | Potency [17] | Potency [13] | Potency [14] | Potency [18] | Potency [15] | Potency [16]
active: Potency [5] 55.1 µM

CSc1ccc(O)cc1C
inactive: Potency [2] | Potency [20] | Potency [3] | Potency [4] | Potency [5] | Potency [6] | Potency [7] | Potency [8] | Potency [9] | Potency [10] | Potency [11] | Potency [12] | Potency [13] | Potency [14] | Potency [18] | Potency [16]

CN1CCN(CCCN2c3ccccc3Sc3ccc(Cl)cc32)CC1
inactive: Potency [8] | Potency [10] | Potency [17] | Potency [13] | Potency [15] | Potency [16]
active: Potency [20] 23.9 µM | Potency [3] 23.9 µM | Potency [4] 23.9 µM | Potency [5] 23.9 µM | Potency [9] 23.9 µM

Nc1ccc(Oc2cccc(Oc3ccc(N)cc3)c2)cc1
inactive: Potency [2] | Potency [3] | Potency [4] | Potency [5] | Potency [7] | Potency [8] | Potency [9] | Potency [10] | Potency [11] | Potency [12] | Potency [17] | Potency [13] | Potency [14] | Potency [18] | Potency [15] | Potency [16]

CCN(CC)c1ccc2c(c1)Oc1cc(N(CC)CC)ccc1C21OC(=O)c2ccccc21
active: Potency [2] 19 µM | Potency [20] 23.9 µM | Potency [4] 23.9 µM | Potency [5] 23.9 µM | Potency [7] 19 µM | Potency [9] 23.9 µM | Potency [10] 23.9 µM | Potency [13] 21.3 µM | Potency [15] 5.96 µM | Potency [16] 10.6 µM
inactive: Potency [3] | Potency [6] | Potency [11] | Potency [17] | Potency [14]

C=C1C(CCl)(CCl)C2(Cl)C(Cl)C(Cl)C1(Cl)C2(Cl)Cl (stereo not given)
inactive: Potency [6] | Potency [8] | Potency [14] | Potency [18] | Potency [15] | Potency [16]
active: Potency [2] 54.3 µM | Potency [7] 48.4 µM | Potency [17] 43.1 µM | Potency [19] 48 µM

COc1ccc2ccccc2c1
inactive: Potency [6]
